Records with an inconclusive call do not appear. Active and inactive are the calls of the source. Calls follow the shape of the dose curve; as a rule, active = well fitted inhibition curve with a large enough effect; inconclusive = small, poorly fitted or top-dose-only effect; inactive = no such curve, though single readings can be large or run the other way.
Potency is read from the fitted curve at half-maximal effect.

A short description of this assay: InCell qHTS Assay for Inhibitors of the mTORC1 Signaling Pathway in MEF (Tsc2-/-, p53-/-) Cells: Hit Validation.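 Also: phospho-S6 Ser235/236 signal normalized to propidium iodide cell count per well; nearly all actives have a fitted effect of over 75% in size.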 Conditions: phospho-rpS6 immunofluorescence, 24 h; activity change, negative = inhibition: at 38.3 µM (top of the series).
Turning to `CC1=Nc2cc(C(=O)NC3CCCCC3)ccc2Sc2ccc(Cl)cc21`, the activity change, negative = inhibition was -100%.

Turning to `COc1ccc(NC(=O)CSc2nc3ccccc3n2Cc2cccc(OC)c2)cc1`, the activity change, negative = inhibition was -100%.

With `Cc1ccccc1NC(=O)Cn1cc(C(=O)c2cccs2)c2ccccc21`, the activity change, negative = inhibition is -100%.

Turning to `Cc1ccc(NC(=O)Nc2cccs2)c(C)c1`, the activity change, negative = inhibition is -100%.

`CC(C)N(C(=O)Cn1cc(S(=O)(=O)Cc2ccc(Cl)cc2)c2ccccc21)C(C)C`: the activity change, negative = inhibition is -100%.

Regarding `CC(C)CCNC(=O)c1cccc(Nc2nc3ccccc3n3nnnc23)c1`, the Potency was 4.14 µM (active).

`O=C(NCc1ccccc1)c1ccc2c(c1)N(Cc1ccccc1F)C(=O)c1ccccc1S2=O` (configuration not stated): the activity change, negative = inhibition is -100%.

For the compound `CC(=O)C1=C(c2ccc(Cl)c(Cl)c2)N(C(C)=O)n2c(C)nnc2S1`, the Potency was 7.36 µM (active).

With `CCCCOc1ccccc1C1CC(=O)Nc2ccc3ccccc3c21` (configuration not stated), the activity change, negative = inhibition is -100%.

In the case of `Cc1cccc(CS(=O)(=O)c2ncc(Cl)c(C(=O)Nc3nnc(C(C)C)s3)n2)c1`, the Potency was 13.1 µM (active).

On to `COc1cc(OC)c(NS(=O)(=O)c2ccc3c(c2)CCCN3C(C)=O)cc1Cl`, for which the activity change, negative = inhibition was -100%.

Consider `O=C(Nc1ccc(Cl)c(C(F)(F)F)c1)c1ccc2c(c1)CCN2S(=O)(=O)c1ccccc1`, for which the activity change, negative = inhibition was -100%.

`O=C(NCc1ccc(F)cc1)c1ccc2c(Cl)c3c(nc2c1)CCCC3`: the activity change, negative = inhibition was -100%.

As to `Cc1cccc(Nc2ncc(NC(=O)c3cccc(F)c3)c(Nc3cccc(C)c3)n2)c1`, the activity change, negative = inhibition is -100%.

For the compound `CCOc1ccc(S(=O)(=O)NCCc2sc(-c3ccc(C)cc3)nc2C)cc1`, the activity change, negative = inhibition is -100%.

As for `Cc1ccc(NC(=O)c2c(C)oc3ccc(O)c(CN(C)Cc4ccccc4)c23)c(C)c1`, the activity change, negative = inhibition was -100%.

In the case of `CCN(CC)CCOC(=O)c1ccc(NC(=O)c2nn(-c3ccc(C)cc3)c(=O)c3c2c2ccccc2n3C)cc1`, the Potency was 3.29 µM (active).

For the compound `CCC(C(=O)N1CCN(c2cccc(C)c2C)CC1)n1nc(C)c2sc3ccccc3c2c1=O` (configuration not stated), the activity change, negative = inhibition was -100%.

On to `Cc1cc(C)cc(OCC(=O)Nc2cccc(-c3nc4ccccc4[nH]3)c2)c1`, for which the activity change, negative = inhibition was -100%.

With `Cc1ccc(C)c(N2CCN(CCCNC(=O)C3COc4ccccc4C3)CC2)c1` (configuration not stated), the activity change, negative = inhibition was -100%.

Take `COc1ccc(S(=O)(=O)NCCc2sc3nc(-c4ccc(C)cc4)nn3c2C)cc1F`: the activity change, negative = inhibition is -100%.

`Cc1ccc(-c2nnn(CC(=O)N(CC(=O)NCCC(C)C)c3ccc(F)cc3)n2)cc1`: the activity change, negative = inhibition was -100%.

In the case of `COc1ccc(/C=C/C(=O)Nc2ccc3nc(N4CCC(C)CC4)cc(C)c3c2)cc1OC`, the activity change, negative = inhibition was -100%.

Turning to `CN(C(=O)CSc1nc2ccc(NC(=O)COc3ccc(F)cc3)cc2s1)c1ccccc1`, the activity change, negative = inhibition was -100%.

With `Cn1nnnc1SCCCNCc1cc(Cl)ccc1OCc1ccc(F)cc1`, the activity change, negative = inhibition is -100%.

`CCS(=O)(=O)c1oc(-c2ccc(F)cc2)nc1S(=O)(=O)c1ccccc1`: the Potency was 0.736 µM (active).

Take `CCS(=O)(=O)c1ncc(Cl)c(C(=O)N2CCN(c3ccc(OC)cc3)CC2)n1`: the Potency is 4.65 µM (active).

On to `COC(=O)c1ccccc1NC(=O)Cn1c(=O)n(-c2ccc(C)cc2)c(=O)c2ccccc21`, for which the activity change, negative = inhibition was -18.6%.

On to `CC(C)c1nnc(NC(=O)c2nc(S(=O)(=O)Cc3ccccc3)ncc2Cl)s1`, for which the Potency was 3.29 µM (active).

Regarding `C#CC(C)(CC)NC(=O)Cn1nnc(-c2ccc(OCc3c(F)cccc3Cl)cc2)n1` (configuration not stated), the activity change, negative = inhibition is -100%.

With `CCCCN1C(=O)C(O)(CC(=O)c2ccc(CC)cc2)c2cc(Br)ccc21` (configuration not stated), the activity change, negative = inhibition was -23.7%.

For the compound `CCCOC(=O)c1c(C)oc2c1cc(NS(=O)(=O)c1ccc(OCC)cc1)c1ccccc12`, the activity change, negative = inhibition is -15.2%.

Take `COc1ccc2cc(CNc3ccccc3)c(=O)n(CC(=O)Nc3ccc(C)cc3C)c2c1`: the activity change, negative = inhibition is -13.3%.

Turning to `COC(=O)c1cccc(-n2c(CCC(=O)O)ccc2-c2ccc(OC)cc2)c1`, the activity change, negative = inhibition is -100%.

Regarding `COc1cccc(/C=C(\C#N)c2nc3ccc(C)cc3[nH]2)c1`, the activity change, negative = inhibition was -100%.

Consider `COc1cc(OC)cc(C(=O)NCCc2csc(-c3cccc(C)c3)n2)c1`, for which the activity change, negative = inhibition worked out at 1.72%.

As to `Cc1ccc(N(CC(O)Cn2c3ccccc3c3ccccc32)S(=O)(=O)c2ccc(F)cc2)cc1` (configuration not stated), the activity change, negative = inhibition was -64.5%.

(Values after PubChem BioAssay AID651791 (National Center for Advancing Translational Sciences (NCATS), 2012).)
